Assay [1] is described as follows: Her2 expression decrease, cell viability multiplex – SKBR3 breast tumor cells, AlphaScreen, ATP viability, primary screen (AID 461;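 active means Her2 level under about 52% in both replicate screens, with viability over 70% of control, limit read from the data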;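 on Her2 level: lower value means less Her2 protein in the cells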;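 on viability: percent of carrier control wells set as 100% viability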). As to conditions: SKBR3 Her2 protein level, 18-24 h, measured here: SKBR3 viability, ATP luminescence, at 10 µM. (In general: Alpha assays give light when donor and acceptor beads are brought close together.)
Assay [2] concerns the target Receptor tyrosine-protein kinase erbB-2 (Homo sapiens) (UniProt P04626). Described as above. As to conditions: 18-24 h, at 10 µM, stronger effect = lower value.
Assay [3] is described as follows: reduced viability of SK-BR-3 breast cancer cells – cell-based, 24 h, human, pilot screen (AID 572;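 active means viability at or below 10% of carrier control in both of two separate runs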;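 further: compound exposure lasted between 18 and 24 h rather than exactly 24 h; 100% = carrier-treated control wells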). The conditions noted are these: SK-BR-3 viability, CellTiter-Glo luminescence, at 10 µM, stronger effect = lower value.
Assay [4] can be described thus: HUVEC growth inhibition – cell-based, human, primary screen (AID 575;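 active means viability at or below 30% in both replicate assays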;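 further: 100% = median of untreated cell wells with 0.1% DMSO on each plate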). As to conditions: HUVEC proliferation, CellTiter-Glo luminescence, 72 h; at 10 µM; stronger effect = lower value. Background: ATP-based viability assays read luminescence as a measure of living cells.
Assay [5] in a line: H69AR cell proliferation blockers – human, duplicate replicates, primary screen (AID 580;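 active means viability at or under a set limit in both replicates, limit being median viability minus 3 SD, cut at about 48% in these data, passing the limit was not always enough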;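 further: 100% = mean luminescence of untreated wells and 0% = no signal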). As to conditions: H69AR lung tumor cells viability, ATP luminescence, 72 h; at 10 µM; stronger effect = lower value.
Assay [6] is described as follows: MRP1 drug-resistance reversers in H69AR cells – cell-based, doxorubicin co-treatment, pilot screen (AID 601;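 active means viability loss from added drug above about 55%, and viability with drug at most 40%, in both replicates, limit read from the data, passing the limit was not always enough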). As to conditions: CellTiter-Glo, 72 h, at 10 µM; for differential viability (reversal): stronger effect = higher value.
The nature of assay [7]: yeast transport mutant growth inhibition pilot in 384-well plates, post-Golgi transport modulator project (AID 636; in the data active means inhibition above about 31%). As to conditions: absorbance 615 nm, about 18 h, stronger effect = higher value.
Assay [8] is described as follows: growth suppression of yeast trafficking mutant, preliminary HTS, modulators of trafficking downstream of Golgi apparatus project, 1536-format plate, OD 615 nm (AID 637; in the data active means inhibition above about 30%). The conditions noted are these: yeast transport mutant growth, absorbance 615 nm, 18 h; stronger effect = higher value.
Assay [9] can be described thus: S. cerevisiae growth inhibition in permissive medium (OD615), pilot counter-assay for S. cerevisiae lifespan shortening project, permissive growth control (AID 705). As to conditions: OD615, 24 h, at 10 µM, stronger effect = higher value.
Assay [10] in a line: S. cerevisiae growth inhibition in restrictive medium, OD615, pilot screen, restrictive growth control, yeast lifespan reduction project (AID 706;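 active means growth inhibition above a set limit, 3 SD over mean compound inhibition, in both replicates, cut at about 43% in these data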;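 further: modified DeaD lifespan yeast strain shifted to restrictive glucose medium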). The conditions noted are these: OD615, 48 h, at 10 µM, stronger effect = higher value.
Assay [11] in a line: doxorubicin toxicity protection in MRP-1 cells – H69AR cells, CellTiter-Glo, duplicate, MRP-1 activator project, pilot screen (AID 807;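 active means viability increase at or above a cutoff of the median across tested compounds plus 3 SD, cut at about 8.5% in these data, passing the limit was not always enough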;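 further: compound pretreatment 18-22 h then 72 h combined with doxorubicin; 0% = doxorubicin alone and 100% = vehicle without doxorubicin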). As to conditions: H69AR viability with doxorubicin, CellTiter-Glo luminescence; at 10 µM; stronger effect = higher value.
Assay [12] can be described thus: viability of HCT116 without oncogenic beta-catenin – human colon tumor cells, pilot screen (AID 823;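 active means cell viability at or below a set limit in both duplicate runs, the limit being the all-compound median minus 4 SD, cut at about 23% in these data, passing the limit was not always enough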;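 further: 0% = wells killed by 20 µM Hyamine and 100% = untreated DMSO cell wells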). As to conditions: HCT116 beta-catenin knockout viability, CellTiter-Glo, 60 h; at 10 µM; stronger effect = lower value.
Assay [13] in a line: viability of PTEN-null HCT116 cells – cell-based, HCT116 clonal line, CellTiter-Glo, pilot screen (AID 824;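 active means viability at or below 27.92% in each of two runs, the all-compound median minus 4 SD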;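 further: 0% = 20 µM Hyamine control and 100% = vehicle cell control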). The conditions noted are these: HCT116 PTEN-deleted viability, 60 h, at 10 µM, stronger effect = lower value.
Assay [14] is described as follows: RAM pathway blockade in budding yeast – dse1pr::URA3 reporter, 5-FOA selection, pilot screen (AID 869;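 active means inhibition over a set limit, the all-compound mean plus 3 SD, in both replicate runs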;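 further: 0% = DMSO wells with no growth and 100% = 10 µM 1-NA-PP1 with full growth; RAM network block rescues cells from 5-FOA so hits raise OD615 growth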). The conditions noted are these: S. cerevisiae dse1pr::URA3 5-FOA growth, OD615, 2 d; at 10 µM; stronger effect = higher value; strain carries analog-sensitive mutant Cbk1 kinase.
A short description of assay [15]: RAM signaling pathway blockade in yeast – S. cerevisiae, Pdr1DBD-CYC8 efflux-inhibited sensitized strain, primary screen (AID 1298;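 active means RAM network inhibition above 8.4% in each of two replicates, 3 SD over the compound average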;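 further: 0% = DMSO untreated cells without growth and 100% = 10 µM 1-NA-PP1 full growth; higher means more yeast growth rescued from 5-FOA killing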). As to conditions: S. cerevisiae cbk1-as DSE1-URA3 strain, 5-FOA growth OD615, 2 d; at 50 µM; stronger effect = higher value.
Where [16] appears, read: H69AR cells + 2 uM doxorubicin, measured here: viability with 2 uM doxorubicin, stronger effect = lower value.
[17] abbreviates: H69AR cells, compound alone cytotoxicity.

The structures appear in SMILES notation. Results filed as inconclusive are left out. Calls of active or inactive are those of the source.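 How the source made its calls, unless noted: active means growth inhibition above 25% in both replicates, a cutoff set 3 SD above the mean; inconclusive means above 25% in only one replicate; inactive means the rest.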

Chain of Receptor tyrosine-protein kinase erbB-2 (Homo sapiens) (P04626 whole entry, looked up): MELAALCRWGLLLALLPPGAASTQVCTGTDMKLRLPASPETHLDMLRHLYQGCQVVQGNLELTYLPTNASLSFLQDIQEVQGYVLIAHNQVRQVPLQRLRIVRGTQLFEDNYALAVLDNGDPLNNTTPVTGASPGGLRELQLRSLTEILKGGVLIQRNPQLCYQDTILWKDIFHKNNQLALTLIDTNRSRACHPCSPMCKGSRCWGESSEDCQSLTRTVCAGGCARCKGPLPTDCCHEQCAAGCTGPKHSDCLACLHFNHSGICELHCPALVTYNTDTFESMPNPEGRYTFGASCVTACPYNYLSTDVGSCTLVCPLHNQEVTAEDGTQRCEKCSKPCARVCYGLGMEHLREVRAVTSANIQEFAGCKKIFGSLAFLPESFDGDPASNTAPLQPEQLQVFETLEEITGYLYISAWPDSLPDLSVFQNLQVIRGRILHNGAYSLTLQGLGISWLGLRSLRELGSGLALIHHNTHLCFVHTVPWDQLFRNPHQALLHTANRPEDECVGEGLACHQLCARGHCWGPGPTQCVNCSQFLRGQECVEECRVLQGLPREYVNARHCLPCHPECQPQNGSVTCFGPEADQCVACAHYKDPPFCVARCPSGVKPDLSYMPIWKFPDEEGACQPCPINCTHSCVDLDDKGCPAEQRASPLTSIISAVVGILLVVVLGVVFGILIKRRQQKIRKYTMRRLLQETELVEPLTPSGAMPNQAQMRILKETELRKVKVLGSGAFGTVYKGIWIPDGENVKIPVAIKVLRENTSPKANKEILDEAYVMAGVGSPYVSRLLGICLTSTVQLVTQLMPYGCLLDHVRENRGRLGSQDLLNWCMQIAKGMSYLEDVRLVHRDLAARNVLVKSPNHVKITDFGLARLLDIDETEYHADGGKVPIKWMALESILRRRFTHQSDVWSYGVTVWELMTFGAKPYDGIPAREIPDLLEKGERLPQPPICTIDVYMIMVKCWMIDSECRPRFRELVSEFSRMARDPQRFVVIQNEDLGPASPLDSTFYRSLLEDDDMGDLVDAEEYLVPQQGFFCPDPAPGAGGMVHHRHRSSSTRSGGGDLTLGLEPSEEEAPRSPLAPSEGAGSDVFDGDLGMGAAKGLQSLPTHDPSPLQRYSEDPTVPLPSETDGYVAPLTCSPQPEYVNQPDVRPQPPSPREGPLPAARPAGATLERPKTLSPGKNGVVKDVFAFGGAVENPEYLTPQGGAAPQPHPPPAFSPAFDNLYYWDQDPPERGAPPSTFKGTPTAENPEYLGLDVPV

As usually defined, the viability is a read-out of living cells in per cent, often relative to untreated cells. By inhibition is commonly meant the drop in the measured response relative to a control, in per cent. For `CCOC(=O)CN(C(=O)c1ccccc1)c1ccccc1C`, the viability in assay [1] was 93%; in assay [3] it was 93% (inactive); in assay [4], 104% (inactive); in [5], 109% (inactive); in assay [6] (setting [16]), 94%; in assay [6] (setting [17]) it was 109%. Also, the viability is 91.8% (inactive) in [12] and 94.2% (inactive) in assay [13]. Also, in assay [2], the Her2 level was 108% (inactive). Besides, in [6] (H69AR cells + 2 uM doxorubicin), the differential viability (reversal) was 15.2% (inactive). The inhibition is 0.78% (inactive) in assay [7], -11% (inactive) in assay [8] and 0.91% (inactive) in assay [14]. Moreover, the results for the growth inhibition in assay [9] and in [10] were -12.9% (inactive) and 6.67% (inactive), respectively. The viability increase in assay [11] was -0.66% (inactive). In addition, in assay [15], the RAM network inhibition is 1.96% (inactive).

As for `CCCN1CCN(CCCNC(=O)Cn2ncc3c4ccccc4n(C)c3c2=O)CC1`, the viability in assay [1] is 99%; in assay [3] it was 99% (inactive); in [4], 101% (inactive); in assay [5], 102% (inactive); in assay [6] (setting [16]), 96.8%; in [6] (setting [17]), 102%. In addition, the viability is 96.7% (inactive) in assay [12] and 95.8% (inactive) in assay [13]. Moreover, the Her2 level in [2] was 120% (inactive). Also, the differential viability (reversal) in assay [6] (H69AR cells + 2 uM doxorubicin) is 5.29% (inactive). In addition, the inhibition was 0.9% (inactive) in assay [7], 5.17% (inactive) in assay [8] and 1.89% (inactive) in [14]. In addition, the growth inhibition in [9] is 4.22% (inactive); in assay [10], -10.6% (inactive). Moreover, the viability increase in [11] was -1.73% (inactive). For the same compound, the RAM network inhibition in [15] was -0.33% (inactive).

In the case of `O=C(CCN1C(=O)c2ccccc2C1=O)Nc1ccc(F)cc1`, the viability was 108% in assay [1]; 108% (inactive) in assay [3]; 116% (inactive) in [4]; 104% (inactive) in assay [5]; 90.6% in [6] (setting [16]); 104% in assay [6] (setting [17]). Further, the viability in assay [12] was 107% (inactive); in assay [13] it was 110% (inactive). Moreover, the Her2 level in assay [2] is 76% (inactive). Besides, the differential viability (reversal) in assay [6] (H69AR cells + 2 uM doxorubicin) is 12.9% (inactive). The values for the inhibition in assay [7], in assay [8] and in assay [14] were -1.95% (inactive), -7% (inactive) and 1.6% (inactive), respectively. For the same compound, the figures for the growth inhibition in assay [9] and in assay [10] were -8.49% (inactive) and -11.6% (inactive), respectively. In addition, in assay [11], the viability increase was 3.01% (inactive). In addition, in assay [15], the RAM network inhibition was -0.26% (inactive).

As to `CCc1nc2sc(C)c(C)c2c(=O)n1CCO`, the viability was 106% in assay [1]; 106% (inactive) in assay [3]; 104% (inactive) in assay [4]; 94.7% (inactive) in [5]; 90.6% in [6] (setting [16]); 94.7% in [6] (setting [17]). Besides, the figures for the viability in assay [12] and in [13] were 104% (inactive) and 102% (inactive), respectively. Moreover, the Her2 level in [2] was 85% (inactive). In assay [6] (H69AR cells + 2 uM doxorubicin), the differential viability (reversal) was 4.12% (inactive). Further, the inhibition is -6.23% (inactive) in assay [7], -3.67% (inactive) in assay [8] and 0.35% (inactive) in assay [14]. The growth inhibition in [9] is -1.03% (inactive); in assay [10], 0.805% (inactive). Moreover, the viability increase in [11] was -1.82% (inactive). In addition, the RAM network inhibition in assay [15] is 2.87% (inactive).

With `Cc1cc(C)nc(NC2=NCC(=O)N2c2ccccc2Br)n1`, the viability in assay [1] is 93%; in [3], 93% (inactive); in [4] it was 101% (inactive); in assay [5], 89.8% (inactive); in assay [6] (setting [16]) it was 100%; in assay [6] (setting [17]), 89.8%. For the same compound, the viability in assay [12] was 95.4% (inactive); in assay [13], 100% (inactive). For the same compound, the Her2 level in assay [2] is 93.5% (inactive). Also, the differential viability (reversal) in assay [6] (H69AR cells + 2 uM doxorubicin) is -10.2% (inactive). Besides, the inhibition in assay [7] was -7.07% (inactive); in [8], -2.33% (inactive); in assay [14] it was 2.06% (inactive). The growth inhibition in assay [9] was -2.53% (inactive); in [10], 4.3% (inactive). For the same compound, the viability increase in assay [11] was -0.37% (inactive). For the same compound, the RAM network inhibition in assay [15] is 8.53% (inactive).

Consider `COCCOC(=O)C1=C(C)N=c2s/c(=C\c3cccs3)c(=O)n2C1c1cccs1` (stereo not drawn), for which the viability in assay [1] was 91.5%; in assay [3], 91.5% (inactive); in assay [4], 82.4% (inactive); in assay [5], 71.9% (inactive); in assay [6] (setting [16]), 75.9%; in assay [6] (setting [17]) it was 71.9%. In addition, the values for the viability in assay [12] and in [13] were 86.3% (inactive) and 82.7% (inactive), respectively. The Her2 level in assay [2] was 77% (inactive). Also, the differential viability (reversal) in [6] (H69AR cells + 2 uM doxorubicin) is -4.05% (inactive). The inhibition in [7] is -6.89% (inactive); in assay [8], -8.17% (inactive); in assay [14] it was 2.83% (inactive). Besides, the growth inhibition in assay [9] is -9.14% (inactive); in assay [10] it was 1.78% (inactive). Moreover, the viability increase in [11] is -0.91% (inactive). In addition, the RAM network inhibition in assay [15] is 6.91% (inactive).

As to `Cc1nc2ccccc2c2oc(C(=O)NCCN3CCCCC3C)cc12` (stereo not drawn), the viability in assay [1] is 81%; in assay [3], 81% (inactive); in [4], 99.5% (inactive); in [5], 93.1% (inactive); in [6] (setting [16]) it was 99.2%; in [6] (setting [17]), 93.1%. Moreover, the results for the viability in [12] and in [13] were 66.4% (inactive) and 70.6% (inactive), respectively. The Her2 level in assay [2] is 94% (inactive). In assay [6] (H69AR cells + 2 uM doxorubicin), the differential viability (reversal) was -6.12% (inactive). The inhibition in [7] is -3.46% (inactive); in assay [8], -3% (inactive); in assay [14], 1.77% (inactive). The figures for the growth inhibition in [9] and in [10] were -3.45% (inactive) and 0.34% (inactive), respectively. Moreover, the viability increase in assay [11] was -2.08% (inactive). Moreover, the RAM network inhibition in assay [15] was -0.67% (inactive).

`O=C(Cn1cc2c(n1)CCCCC2)N1CCc2ccccc2C1`: the viability in assay [1] is 116%; in [3], 116% (inactive); in [4] it was 95% (inactive); in assay [5], 92.9% (inactive); in assay [6] (setting [16]), 89.8%; in [6] (setting [17]), 92.9%. Further, the figures for the viability in [12] and in assay [13] were 86.2% (inactive) and 84.7% (inactive), respectively. In addition, the Her2 level in assay [2] is 114% (inactive). Besides, the differential viability (reversal) in assay [6] (H69AR cells + 2 uM doxorubicin) is 3.17% (inactive). In addition, the inhibition in assay [7] was -2.18% (inactive); in [8] it was -3% (inactive); in assay [14] it was 1.98% (inactive). In addition, the growth inhibition in assay [9] is 7.48% (inactive); in assay [10] it was 10.6% (inactive). Further, in assay [11], the viability increase is 1.54% (inactive). In addition, the RAM network inhibition in [15] was 6.93% (inactive).

Turning to `O=C(Nn1cnnc1)C1Cc2ccccc2CN1S(=O)(=O)c1ccc(F)cc1` (stereo not drawn), the viability in assay [1] was 112%; in assay [3] it was 112% (inactive); in assay [4], 90.4% (inactive); in [5], 97.2% (inactive); in assay [6] (setting [16]) it was 98.8%; in assay [6] (setting [17]) it was 97.2%. The viability was 101% (inactive) in [12] and 102% (inactive) in [13]. The Her2 level in [2] is 97% (inactive). Further, the differential viability (reversal) in [6] (H69AR cells + 2 uM doxorubicin) was -1.64% (inactive). Also, the values for the inhibition in assay [7], in assay [8] and in assay [14] were -5.95% (inactive), 4.75% (inactive) and 0.38% (inactive), respectively. Further, the growth inhibition in assay [9] is -1.04% (inactive); in [10], 5.43% (inactive). Further, the viability increase in assay [11] is 0.15% (inactive). Moreover, the RAM network inhibition in assay [15] is 4.84% (inactive).
